AmpC det inh – inhibitors of E. coli AmpC beta-lactamase with detergent; Potency, µM (series often up to 28.7 µM), for the others: at the top dose activity change, negative = inhibition; AID 584; purified AmpC, nitrocefin hydrolysis with detergent; 0.09% of 71,000 active; active = well fitted curve in the direction sought with a large enough effect; inconclusive = small, poorly fitted or top-dose-only effect; also: % is scaled to controls: 0 for no effect and ±100 for the full control effect
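E. coli AmpC (5.3 nM) in 20 mM phosphate pH 7.0 with 0.01% Triton X-100, preincubated 15 min RT with compound; nitrocefin (2 uL of 800 uM stock) hydrolysis followed by 480 nm absorbance every 20 s over 4 min.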
AmpC inh no det – inhibitors of E. coli AmpC beta-lactamase without detergent. P00811. 1.8% of 71,000 active. AmpC nitrocefin hydrolysis, absorbance 480 nm, no detergent. Potency, µM (highest dose often 28.7 µM), for inactives: at the top dose activity change, negative = inhibition; also: % of control where 0% means no effect
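AmpC, 20 mM phosphate pH 7.0; 15 min cpd preinc, RT; start with nitrocefin (800 uM stock); A480 kinetic read, 20 s intervals, 4 min. No-enzyme wells = negative control.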
Prx2 Sm inh – inhibitors of Schistosoma mansoni peroxiredoxin 2; Potency, µM; S. mansoni Prx2 activity coupled to TGR/GSH (TGR is thioredoxin glutathione reductase), NADPH fluorescence loss, qHTS; 0.07% of 65,000 active
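Prx2 inhibition was measured as reduced NADPH consumption when electrons flowed from NADPH through TGR and glutathione to Prx2 and H2O2. Plates were read kinetically over 8 min; enzyme reagents were held at 4 deg C during dispensing.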
Anthrax LT inh – anthrax lethal toxin internalization inhibition; Cells, anthrax lethal toxin internalization, FRET ratio (460/530); Potency, µM (highest dose often 40 µM), without a hit: at the highest dose activity change, negative = inhibition, hits mostly inhibitors; 0.67% of 70,000 active; AID 912; also: % is scaled to controls: 0 for no effect and ±100 for the full control effect; nearly all actives have a fitted effect of over 50% in size
Active calls of the source: *; ? = inconclusive; . = no result given; ! = not confirmed by another sample; [ ] = another dose, or the depositor's remark. This is a sample that favours compounds with a hit; in the whole collection about 2.4% have one here. Unless noted, calls follow the shape of the full dose curve. Potency is read from the fitted curve at half-maximal effect.

SMILES | AmpC det inh | AmpC inh no det | Prx2 Sm inh | Anthrax LT inh
CO[C@H]1COC(=O)[C@H](C)NC(=O)[C@@H](C)COC(=O)C/C=C\[C@@H]1C | . | . | . | -5%[8 µM]
C[N+](C)(N)Cc1nc(-c2ccc(Cl)cc2)no1 | -10%[5.75 µM] | 1%[5.75 µM] | >57 | -18%[8 µM]
COc1ccc(S(=O)(=O)Cc2ccc(C(=O)N3CCN(c4ccccn4)CC3)o2)cc1 | 11% | 4µM*[single pt active] | >57 | -14%
O=C(c1csnn1)N1CCC2(CC1)CN(c1ccncc1)C2 | -1% | 3% | >57 | 8%
CC(C)Cc1cc(C(=O)Nc2ccc3c(c2)OCO3)no1 | 13% | 4µM*[single pt active] | >57 | ?
CC(C)(SCc1ccccc1)[C@H](N)C(=O)O | -3%[5.75 µM] | 5%[5.75 µM] | >57 | -2%[8 µM]
CCCN(CCC)CCNC(=O)CS(=O)Cc1nc(-c2ccc(C)cc2)oc1C (configuration not stated) | -3% | 25% | >57 | 11%
COc1ccc(-c2noc(CN(C)S(=O)(=O)c3ccc(Cl)cc3)n2)cc1OC | -5% | 104% | >57 | 13µM*
Cc1nonc1NC(=O)CSc1nc2cc(Cl)ccc2c2c1CCCC2 | -4% | 13µM* | >57 | -20%
Cc1n[nH]c(C)c1S(=O)(=O)N(CC(=O)Nc1ccc2c(c1)OCCO2)c1ccc(C(C)C)cc1 | 2% | 31% | >57 | 16µM*
CO/N=C(\C(=O)N[C@@H]1C(=O)N2C(C(=O)O)=C(COC(C)=O)CS[C@@H]12)c1csc(N)n1 | 1.3µM* | 1.3µM*! | >57 | 3%[3.58 µM]
CCCCC(CC)CNCC(CC)CCCC (configuration not stated) | 12% | -2% | . | 2%
COc1cc2c(=O)n(CC3CCCO3)c(=O)n(CC(=O)Nc3ccc(F)cc3F)c2cc1OC (configuration not stated) | 16% | 4µM*[single pt active] | >57 | 10%
CCOc1nc(Nc2ccc(-c3nc4ccccc4o3)cc2)nc(N2CCOCC2)n1 | 11% | 83% | >57 | 6%
O=C(N/N=C\c1ccccc1O)c1ccccc1O | -1% | 16µM* | >57 | ?
O=C1C=C(Nc2nc(C(=O)O)cc(=O)[nH]2)c2ccccc2C1=O | -2%[5.75 µM] | -1%[5.75 µM] | >57 | -13%[8 µM]
COCCn1cc(C(=O)NCc2cccs2)c2c3ccccc3n(C)c2c1=O | 9% | 81% | >57 | 10%
COc1ccccc1Cc1nc(-c2ccc(Br)o2)no1 | 10% | 4µM*[single pt active] | >57 | ?
COc1ccc(-c2cnn(-c3ccccc3)c2N)cc1OC | 0% | -5% | . | -5%
CC(C)Oc1ccc(NC(N)=O)cc1 | -2% | 20% | >57 | ?

From PubChem
